IL1B secr inh: qHTS for Inhibitors of Inflammasome Signaling: IL-1-beta AlphaLISA Primary Screen; 360,000 tested, 4.7% active; activity change, % at 57.5 µM; THP-1 LPS/ATP IL-1B secretion, AlphaLISA, 16 h; stronger effect = lower value; AID 743279, 2014; in the data active = activity change below about -50%; inconclusive = mostly about -30% to -49%
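Secreted IL-1B measured by AlphaLISA bead assay after 16 h compound exposure of THP-1 cells; compounds (final up to 57.5 uM) added 1 h before LPS (250 ng/mL) and ATP (1.25 mM) stimulation; lower signal means less secretion.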
RORg inh: qHTS for inhibitors of ROR gamma transcriptional activity; Drosophila S2 Gal4-RORgamma UAS-luciferase reporter, 20 h; Potency, µM (highest dose often 53.6 µM), usual class: inhibitors; 310,000 tested, 5.4% active; AID 2551, 2010; note: nearly all actives have a fitted effect of over 60% in size
Target sequence (P51450 whole entry, looked up, the tested form may be a part): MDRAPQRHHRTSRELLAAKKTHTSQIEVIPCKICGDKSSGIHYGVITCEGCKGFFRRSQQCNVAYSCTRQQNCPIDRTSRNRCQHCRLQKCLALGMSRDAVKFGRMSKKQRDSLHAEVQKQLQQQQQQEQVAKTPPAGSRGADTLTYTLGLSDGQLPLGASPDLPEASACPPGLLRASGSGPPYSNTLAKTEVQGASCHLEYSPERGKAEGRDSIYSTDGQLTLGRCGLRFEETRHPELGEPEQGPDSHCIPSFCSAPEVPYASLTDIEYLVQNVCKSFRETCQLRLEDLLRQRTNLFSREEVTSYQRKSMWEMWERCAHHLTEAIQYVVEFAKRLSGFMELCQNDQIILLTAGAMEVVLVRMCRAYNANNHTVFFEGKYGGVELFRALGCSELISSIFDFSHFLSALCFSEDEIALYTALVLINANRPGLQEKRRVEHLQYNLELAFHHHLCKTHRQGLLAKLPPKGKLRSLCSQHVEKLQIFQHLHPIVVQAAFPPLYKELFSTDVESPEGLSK
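Stable Schneider cell line, Gal4 DNA-binding domain fused to ROR gamma, UAS-luciferase. Cmpd 1 hr RT → CuSO4 700 uM final → 20 hr RT → luciferase reagent 10 min → luminescence.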
LDHA inh: qHTS assay for inhibitors of human lactate dehydrogenase; purified LDHA, NADH/diaphorase-resazurin fluorescence; stronger effect = lower value; activity change, % (values are at about 110 or 230 µM); 480,000 tested, 0.15% active; AID 1347041, 2019; L-lactate dehydrogenase A chain (Homo sapiens), P00338; in the data active = activity change below about -30%; inconclusive = mostly about -25% to -30%
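LDH5 2 nM; NADH 0.06 mM, pyruvate 0.2 mM; 200 mM Tris pH 7.4, EDTA, Tween-20; 5 min RT. Detection: diaphorase 0.133 mg/mL + resazurin 37 µM, fluorescence ex540/em590 at 0 and 20 min; normalized to enzyme-free and DMSO wells.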
DT40 TDP1 no CPT: qHTS for Inhibitors of human tyrosyl-DNA phosphodiesterase 1 (TDP1): qHTS in cells in absence of CPT; DT40 Tdp1-/- hTDP1 cells, no CPT, ATP luminescence, 48 h; 420,000 tested, 15% active; Potency, µM (top dose mostly 46.2 µM), usual class: inhibitors; note: nearly all actives have a fitted effect of over 55% in size
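Stably hTDP1-transfected Tdp1-null chicken DT40 cells were treated with library compounds minus camptothecin and grown for at least 48 hr at 37 °C, after which cellular ATP was quantified by luminescence.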
DT40 TDP1 CPT: qHTS for Inhibitors of human tyrosyl-DNA phosphodiesterase 1 (TDP1): qHTS in cells in presence of CPT | chicken DT40 Tdp1-/-;hTDP1 cells + 20 nM CPT, ATP luminescence, 48 h | Potency, µM (highest dose often 46.2 µM), usual class: inhibitors | 420,000 tested, 12% active; note: nearly all actives have a fitted effect of over 55% in size
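Chicken DT40 Tdp1-/- cells complemented with human TDP1, 400 cells/well, exposed to compounds plus 20 nM camptothecin for at least 48 h at 37 C; viability read as ATP content by CellTiter-Glo luminescence.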
Gal4-VP16 FLuc: VP16 counterscreen qHTS for inhibitors of ROR gamma transcriptional activity. AID 2546, 2010. Potency, µM (top dose mostly 53.6 µM), actives largely listed as inhibitors. Drosophila S2 Gal4-VP16 UAS-luciferase, luminescence, 20 h. 310,000 tested, 3.5% active;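 note: Gal4-VP16 expression switched on by copper sulfate through the metallothionein promoter; nearly all actives have a fitted effect of over 50% in size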
Numbers stand for hits; - = inactive; ? = inconclusive; . = no result given; ! = a repeat was not active; [ ] = another dose, or the depositor's remark. In the library only some 18% were active in any assay of this set; here they are far more common. Unless noted, calls come from the whole dose curve; as a rule, active = well fitted curve in the direction sought with a large enough effect; inconclusive = small, poorly fitted or top-dose-only effect, or another doubt; inactive = no such curve, though single readings can be large; an effect the other way counts as inactive or inconclusive.

SMILES	IL1B secr inh	RORg inh	LDHA inh	DT40 TDP1 no CPT	DT40 TDP1 CPT	Gal4-VP16 FLuc
COC(=O)CNC(=O)c1cccc2c(=O)c(C)c(-c3ccccc3)oc12	.	.	-	.	.	.
O=C(CCc1cccc(Cl)c1Cl)NC1CCN(C2CC2)C1 (stereo not drawn)	.	.	-	.	.	.
Cc1ccc(/C=N/NC(=O)c2csc3c2CCCC3)cc1	-	?	-	1.3µM	1.3µM	-
CC(=O)C1=CCC(c2ccc(C)cc2)N(S(=O)(=O)c2ccc(C)cc2)C1 (stereo not drawn)	-	.	-	?	?	.
CCCc1nc2ccc(C)cn2c1Cc1ccc(OC)cc1C	-	.	-	23µM	13µM	.
COc1ccccc1C(CNC(=O)COc1cc(C)ccc1Cl)N1CCCC1 (stereo not drawn)	-64.1	.	-	?	?	.
CCCCCC(=O)Nc1ccc(C(=O)CN2C(=O)NC3(CCCCCC3)C2=O)cc1	-	.	-	3.66µM	5.8µM	.
O=C(c1cc(-c2ccco2)[nH]n1)N1CCN(c2ccccc2)CC1	.	.	-	.	.	.
CC(=O)c1ccc(NC(=O)CSc2nc(N)c3cc4c(nc3n2)CCCC4)cc1	-	-	-	?	?	-
Cc1nnc(N/N=C/c2ccccc2F)n1N	-	-	-	-	-	?
CCc1cc(C(=O)NNC(=S)NCc2ccccc2)cs1	-	14.1µM	-	?	-	-
COc1cc(C(=O)NNC(=O)c2ccc3ccccc3n2)cc(OC)c1OC	-	.	-	?	?	.
Cc1cccc(NC(=S)NCC2CCCO2)c1 (stereo not drawn)	-	?	-	-	-	?
COc1cc2c(-c3ccc4cc[nH]c4c3)c(-c3ccsc3)oc(=O)c2cc1OC	-	.	-	20.6µM	18.4µM	.
C=CCNC(=S)Nc1nc2c(cc1C(=O)OCC)CCCC2	-	3.98µM	-	23.1µM	?	8.91µM
Cc1cnc(CN2CCc3c([nH]c4ccccc34)C2CC(C)C)[nH]1 (stereo not drawn)	?	-	-	?	?	-
CC(=O)Nc1ccc(Sc2ccccc2C(=O)Nc2ccc(F)cc2)cn1	-	-	-	18.4µM	?	-
O=C(N/N=C/c1c[nH]c2ccccc12)C1COc2ccccc2O1 (stereo not drawn)	-	-	-	13µM	10µM	-
O=C1C2C3C=CC(C3)C2C(=O)N1c1cccc(-c2nc3ccccc3o2)c1 (stereo not drawn)	-	-	-	-	-	-
Cc1ccnc(NC(=O)/C=C/c2cccs2)c1	-98	8.9µM	-	12µM	?	13µM
CCCCN(C)c1c(C)nc2ccc(C(=O)N(C)Cc3ccco3)cn12	-	.	-	18.4µM	?	.
O=C(Nc1ccccc1N1CCN(C(=O)c2ccc(Cl)cc2)CC1)c1ccc(Br)cc1	-	-	-	-	?	-
CCn1c2ccccc2c2cc(N=C3SC(CC(=O)Nc4ccccc4OC)C(=O)N3C)ccc21 (stereo not drawn)	-	-	-	26µM	?	-
COc1ccccc1/C=C1/SC(=S)N(C(C)C(=O)NC2C=CS(=O)(=O)C2)C1=O (stereo not drawn)	?	-	-	?	?	-
CN(C)S(=O)(=O)c1ccc(N2CCN(S(=O)(=O)c3ccc(F)cc3)CC2)c(Cl)c1	-	?	-	18µM	18µM	-
SMILES	IL1B secr inh	RORg inh	LDHA inh	DT40 TDP1 no CPT	DT40 TDP1 CPT	Gal4-VP16 FLuc
CC(C)CNS(=O)(=O)c1ccc(NC(=O)Cn2nc(-c3ccc(F)cc3)ccc2=O)cc1	?	-	-	?	?	-
O=C(CC1C[C@H](C(=O)N2CCCCC2)[C@@]2(CCc3ccccc3)c3[nH]c4ccccc4c3CCN2C1=O)NCCC1=CCCCC1 (stereo partly drawn)	-	.	-	?	?	.
Oc1ccccc1C=NNC(=S)NN=Cc1ccccc1O	-	.	-	4.6µM	5.2µM	.
O=C(NNC(=S)Nc1ccccc1)c1cccc(Br)c1	-	-	-	-	-	-
Cc1cc(C(=O)COc2ccccc2[N+](=O)[O-])c(C)n1C1CC1	-	-	-	?	23.1µM	-
Cc1cccc(Nc2nc(C(=O)N3CCC(C)CC3)cs2)c1	.	.	-	.	.	.
O=c1c2c3c(sc2nc2n1CCCCC2)CCCCC3	.	-	.	.	.	-
Cc1ccc(-c2cc(-c3ccc(C)c(C)c3)[nH]n2)cc1C	.	.	-	.	.	.
O=C(NCc1coc(-c2cccs2)n1)c1ccc(OC(F)(F)F)cc1	.	.	-	.	.	.
Clc1cccc(Cl)c1C1Nc2cccc3cccc(c23)N1	-	0.71µM	-	?	?	4µM
Cc1ccccc1Nc1cc(C(=O)NC2CCCC2)c2ccccc2n1	.	.	-	-	-	.
COc1ccc(C2CC(c3ccc(OC)cc3O)=NN2C(=O)c2ccccc2)cc1 (stereo not drawn)	-	-	-	20.6µM	20.6µM	-
COc1cccc(-n2c(-c3ccc4[nH]c(C)c(C)c4c3)n[nH]c2=S)c1	-	?	-	?	?	-
O=C(COc1ccc(C(=O)c2ccccc2)cc1)NCc1ccc(F)cc1	-	-	-	1.03µM	0.92µM	-
CCOC(=O)c1cc2c(=O)n3ccccc3nc2n(CC2CCCO2)c1=NC(=O)c1cccc(C(F)(F)F)c1 (stereo not drawn)	.	.	-	-	-	.
O=C1/C(=C/c2ccncc2)CCc2ccccc21	-102	?	-	23µM	?	-
C=CCNC(=O)NC(=O)CN1CCC(Cc2ccccc2)CC1	.	.	-	.	.	.
COc1cc(C(=O)Nc2oc3c(C)cccc3c(=O)c2-c2ccccc2)cc(OC)c1OC	.	.	-	.	.	.
O=C(CN1C(=O)COc2ccccc21)Nc1cc(Cl)ccc1Oc1ccccc1	.	.	-	.	.	.
Cc1c(C)c2ccc(OCC(=O)NCc3cccnc3)cc2oc1=O	.	.	-	.	.	.
Cc1cccc(C)c1NC(=O)CNCC(=O)Nc1c(C)cccc1C	-	-	-	-	-	-
COc1ccc(OCCSc2nnc(C)n2-c2ccccc2)cc1	-	-	-	26µM	29µM	-
Cc1cc(-c2csc(Nc3ccccn3)n2)ccc1F	-58	1µM	-	21µM	?	?
CC1CCN(CC(=O)N2CCCc3c2c(=O)oc2ccc(OCc4ccccc4)cc32)CC1	-	?	-	13µM!	?	?
Cc1ccc(C(=O)Nc2ccccc2SCc2cc(=O)n3oc(C)cc3n2)cc1	.	.	-	.	.	.
CC(C)C[C@H]1CNC(=O)C(=O)N1C[C@@H]1CCCN1C[C@H](Cc1ccc(O)cc1)N1C[C@H](Cc2ccccc2)N(CC2CCCCC2)C(=O)C1=O	-59	.	-	?	?	.
CC(C)C(NC(=O)c1ccccc1)C(=O)OCc1cc([N+](=O)[O-])cc2c1OCOC2 (stereo not drawn)	-	?	-	11.6µM	14.6µM	-
Cc1nc(C)c(-c2nnc(-c3ccc(C(C)(C)C)cc3)o2)cc1C(=O)NN	-	?	-	23.1µM	?	?

Screening data as filed in PubChem.
